# Reference: ChEMBL document CHEMBL1961873, “Compounds: GSK PKIS; Assays: Nanosyn kinase panel” (2012)
# Tests used:
# [1] = target: Leukocyte tyrosine kinase receptor (Homo sapiens) (UniProt P29376); conditions: at 1 µM;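 note: each value is the mean inhibition of LTK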
# [2] = target: Tyrosine-protein kinase Lyn (Homo sapiens) (UniProt P07948); conditions: at 0.1 µM
# [3] = target: Tyrosine-protein kinase Lyn (Homo sapiens) (UniProt P07948); conditions: at 1 µM
# [4] = target: Tyrosine-protein kinase Lyn (Homo sapiens) (UniProt P07948); conditions: at 0.1 µM; remark: listed apart in the source
# [5] = target: Tyrosine-protein kinase Lyn (Homo sapiens) (UniProt P07948); conditions: at 1 µM; remark: listed apart in the source
# [6] = target: T1, Tyrosine-protein kinase Mer (Homo sapiens) (UniProt Q12866); conditions: at 0.1 µM
# T1 sequence (whole entry): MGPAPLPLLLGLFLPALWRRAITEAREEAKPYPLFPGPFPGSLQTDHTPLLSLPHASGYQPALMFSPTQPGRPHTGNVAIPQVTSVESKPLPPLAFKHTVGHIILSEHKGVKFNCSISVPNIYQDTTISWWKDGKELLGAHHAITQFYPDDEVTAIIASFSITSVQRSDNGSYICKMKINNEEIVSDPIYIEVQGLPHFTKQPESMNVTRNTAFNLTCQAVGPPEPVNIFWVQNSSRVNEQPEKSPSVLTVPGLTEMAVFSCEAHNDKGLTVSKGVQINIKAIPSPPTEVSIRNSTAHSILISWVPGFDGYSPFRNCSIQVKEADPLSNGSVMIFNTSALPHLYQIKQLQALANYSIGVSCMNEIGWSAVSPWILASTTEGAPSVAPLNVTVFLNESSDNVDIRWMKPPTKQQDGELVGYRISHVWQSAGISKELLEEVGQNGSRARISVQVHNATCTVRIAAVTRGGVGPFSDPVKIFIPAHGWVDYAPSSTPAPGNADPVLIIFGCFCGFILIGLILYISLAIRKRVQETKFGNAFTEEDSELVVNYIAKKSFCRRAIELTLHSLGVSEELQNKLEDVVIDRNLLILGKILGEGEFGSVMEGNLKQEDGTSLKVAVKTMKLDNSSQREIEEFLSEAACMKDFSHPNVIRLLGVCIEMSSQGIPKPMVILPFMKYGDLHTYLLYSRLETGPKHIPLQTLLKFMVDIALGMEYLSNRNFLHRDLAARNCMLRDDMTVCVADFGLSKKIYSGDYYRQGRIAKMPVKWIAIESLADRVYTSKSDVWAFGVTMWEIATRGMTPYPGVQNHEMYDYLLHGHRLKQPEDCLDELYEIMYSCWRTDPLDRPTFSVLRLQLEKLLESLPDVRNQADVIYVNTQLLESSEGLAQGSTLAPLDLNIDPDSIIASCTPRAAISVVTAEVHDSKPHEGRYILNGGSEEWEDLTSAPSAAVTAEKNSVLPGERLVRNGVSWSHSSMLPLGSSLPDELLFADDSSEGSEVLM
# [7] = target: T1, Tyrosine-protein kinase Mer (Homo sapiens); conditions: at 1 µM
# [8] = target: Hepatocyte growth factor receptor (Homo sapiens) (UniProt P08581); conditions: at 0.1 µM
# Chain of Hepatocyte growth factor receptor (Homo sapiens) (P08581 whole entry): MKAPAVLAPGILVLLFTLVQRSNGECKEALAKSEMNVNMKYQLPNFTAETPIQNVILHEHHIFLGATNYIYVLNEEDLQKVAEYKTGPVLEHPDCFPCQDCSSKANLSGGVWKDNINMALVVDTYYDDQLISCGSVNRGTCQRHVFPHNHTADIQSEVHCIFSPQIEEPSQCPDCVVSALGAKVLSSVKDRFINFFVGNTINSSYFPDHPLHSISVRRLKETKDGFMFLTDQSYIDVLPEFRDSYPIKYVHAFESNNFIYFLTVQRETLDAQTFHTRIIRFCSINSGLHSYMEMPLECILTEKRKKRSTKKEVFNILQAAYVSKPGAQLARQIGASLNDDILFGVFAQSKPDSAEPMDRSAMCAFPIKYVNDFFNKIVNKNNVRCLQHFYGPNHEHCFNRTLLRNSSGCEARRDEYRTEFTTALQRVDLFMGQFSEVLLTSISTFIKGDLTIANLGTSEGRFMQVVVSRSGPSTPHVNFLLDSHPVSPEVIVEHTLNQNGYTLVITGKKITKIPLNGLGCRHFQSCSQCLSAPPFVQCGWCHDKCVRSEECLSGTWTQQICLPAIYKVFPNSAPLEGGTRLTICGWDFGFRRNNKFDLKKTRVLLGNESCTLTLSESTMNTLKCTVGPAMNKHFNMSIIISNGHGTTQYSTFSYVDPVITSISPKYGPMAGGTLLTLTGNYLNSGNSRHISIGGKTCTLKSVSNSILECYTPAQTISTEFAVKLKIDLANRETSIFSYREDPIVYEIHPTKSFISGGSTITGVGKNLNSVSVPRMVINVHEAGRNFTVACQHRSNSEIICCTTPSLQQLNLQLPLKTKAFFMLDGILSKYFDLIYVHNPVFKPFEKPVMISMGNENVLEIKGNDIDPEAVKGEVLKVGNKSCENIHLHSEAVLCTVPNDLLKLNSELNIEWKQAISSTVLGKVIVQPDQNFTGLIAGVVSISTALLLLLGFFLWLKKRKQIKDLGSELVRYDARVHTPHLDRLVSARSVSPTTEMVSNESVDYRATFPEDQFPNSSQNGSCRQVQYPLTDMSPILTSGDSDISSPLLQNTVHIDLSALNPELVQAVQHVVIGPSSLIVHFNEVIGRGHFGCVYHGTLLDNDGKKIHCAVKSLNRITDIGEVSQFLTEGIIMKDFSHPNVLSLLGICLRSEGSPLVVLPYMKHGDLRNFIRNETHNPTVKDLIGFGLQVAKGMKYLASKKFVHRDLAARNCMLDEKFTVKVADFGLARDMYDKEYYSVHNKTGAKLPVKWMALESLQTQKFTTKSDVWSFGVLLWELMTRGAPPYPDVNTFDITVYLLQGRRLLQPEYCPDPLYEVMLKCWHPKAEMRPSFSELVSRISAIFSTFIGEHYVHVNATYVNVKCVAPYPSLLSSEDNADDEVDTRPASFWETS
# [9] = target: Hepatocyte growth factor receptor (Homo sapiens) (UniProt P08581); conditions: at 1 µM
# [10] = target: T2, Muscle, skeletal receptor tyrosine-protein kinase (Homo sapiens) (UniProt O15146); conditions: at 0.1 µM
# T2 sequence (whole entry): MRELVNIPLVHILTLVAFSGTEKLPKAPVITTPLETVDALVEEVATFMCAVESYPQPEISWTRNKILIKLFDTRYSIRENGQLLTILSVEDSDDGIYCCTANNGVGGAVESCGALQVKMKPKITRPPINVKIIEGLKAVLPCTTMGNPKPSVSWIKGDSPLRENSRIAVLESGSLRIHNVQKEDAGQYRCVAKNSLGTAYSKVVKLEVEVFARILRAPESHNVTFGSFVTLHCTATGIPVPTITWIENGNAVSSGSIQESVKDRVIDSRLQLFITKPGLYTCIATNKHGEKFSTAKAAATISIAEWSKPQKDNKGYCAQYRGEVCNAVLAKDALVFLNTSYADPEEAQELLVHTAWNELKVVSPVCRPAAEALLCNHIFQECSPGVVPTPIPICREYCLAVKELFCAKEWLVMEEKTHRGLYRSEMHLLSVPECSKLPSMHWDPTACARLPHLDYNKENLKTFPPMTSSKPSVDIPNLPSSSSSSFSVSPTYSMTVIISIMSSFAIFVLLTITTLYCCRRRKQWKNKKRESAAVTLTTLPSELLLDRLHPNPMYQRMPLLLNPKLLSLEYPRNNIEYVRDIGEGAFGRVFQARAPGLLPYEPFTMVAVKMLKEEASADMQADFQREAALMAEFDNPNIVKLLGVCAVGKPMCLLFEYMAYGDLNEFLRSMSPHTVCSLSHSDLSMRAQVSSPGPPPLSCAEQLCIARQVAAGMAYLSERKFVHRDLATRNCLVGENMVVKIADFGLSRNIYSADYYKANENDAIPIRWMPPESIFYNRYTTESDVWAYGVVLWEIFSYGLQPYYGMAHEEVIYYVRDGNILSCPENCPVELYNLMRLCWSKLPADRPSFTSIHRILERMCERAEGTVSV
# [11] = target: T2, Muscle, skeletal receptor tyrosine-protein kinase (Homo sapiens); conditions: at 1 µM
# [12] = target: Platelet-derived growth factor receptor alpha (Homo sapiens) (UniProt P16234); conditions: at 0.1 µM
# Chain of Platelet-derived growth factor receptor alpha (Homo sapiens) (P16234 whole entry): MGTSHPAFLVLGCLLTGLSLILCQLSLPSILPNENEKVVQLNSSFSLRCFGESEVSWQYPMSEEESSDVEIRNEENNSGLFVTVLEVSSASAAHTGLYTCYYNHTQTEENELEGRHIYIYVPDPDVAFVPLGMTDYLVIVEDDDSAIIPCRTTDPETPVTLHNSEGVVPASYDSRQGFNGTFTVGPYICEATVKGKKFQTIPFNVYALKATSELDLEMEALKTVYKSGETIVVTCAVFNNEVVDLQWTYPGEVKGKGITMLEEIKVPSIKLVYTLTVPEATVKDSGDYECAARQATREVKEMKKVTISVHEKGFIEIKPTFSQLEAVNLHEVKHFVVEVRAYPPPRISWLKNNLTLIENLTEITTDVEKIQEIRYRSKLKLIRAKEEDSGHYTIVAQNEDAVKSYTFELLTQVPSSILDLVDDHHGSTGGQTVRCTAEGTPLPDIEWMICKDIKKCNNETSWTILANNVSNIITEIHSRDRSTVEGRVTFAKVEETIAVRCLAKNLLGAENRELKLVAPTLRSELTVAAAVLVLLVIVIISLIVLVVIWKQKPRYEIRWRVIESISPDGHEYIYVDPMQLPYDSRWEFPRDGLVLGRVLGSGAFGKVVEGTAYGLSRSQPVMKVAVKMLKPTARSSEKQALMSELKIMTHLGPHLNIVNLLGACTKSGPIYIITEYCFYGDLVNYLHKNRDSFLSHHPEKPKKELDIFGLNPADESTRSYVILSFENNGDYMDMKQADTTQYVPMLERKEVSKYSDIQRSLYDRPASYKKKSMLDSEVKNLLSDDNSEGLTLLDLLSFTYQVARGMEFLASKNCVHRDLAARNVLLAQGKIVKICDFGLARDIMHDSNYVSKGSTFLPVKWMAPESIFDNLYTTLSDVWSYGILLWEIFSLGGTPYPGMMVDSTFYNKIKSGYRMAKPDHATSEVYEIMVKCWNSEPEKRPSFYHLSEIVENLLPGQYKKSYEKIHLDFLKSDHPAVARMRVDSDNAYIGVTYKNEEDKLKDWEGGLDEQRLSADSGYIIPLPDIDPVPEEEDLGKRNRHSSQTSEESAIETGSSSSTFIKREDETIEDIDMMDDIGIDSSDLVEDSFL
# [13] = target: Platelet-derived growth factor receptor alpha (Homo sapiens) (UniProt P16234); conditions: at 1 µM
# [14] = test system: Platelet-derived growth factor receptor alpha (Homo sapiens), P16234 [D842V]; conditions: at 0.1 µM
# [15] = test system: Platelet-derived growth factor receptor alpha (Homo sapiens), P16234 [D842V]; conditions: at 1 µM
# [16] = test system: Platelet-derived growth factor receptor alpha (Homo sapiens), P16234 [T674I]; conditions: at 0.1 µM
# [17] = test system: Platelet-derived growth factor receptor alpha (Homo sapiens), P16234 [T674I]; conditions: at 1 µM
# [18] = test system: Platelet-derived growth factor receptor alpha (Homo sapiens), P16234 [V561D]; conditions: at 0.1 µM
# Chain of Platelet-derived growth factor receptor alpha (Homo sapiens), P16234 [V561D] (P16234 whole entry V561D): as the sequence (P16234 whole entry) above, with V561D counted along it
# [19] = test system: Platelet-derived growth factor receptor alpha (Homo sapiens), P16234 [V561D]; conditions: at 1 µM
# [20] = target: Platelet-derived growth factor receptor beta (Homo sapiens) (UniProt P09619); conditions: at 0.1 µM;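 note: reported value is the mean percent inhibition of the kinase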
# Chain of Leukocyte tyrosine kinase receptor (Homo sapiens) (P29376 whole entry): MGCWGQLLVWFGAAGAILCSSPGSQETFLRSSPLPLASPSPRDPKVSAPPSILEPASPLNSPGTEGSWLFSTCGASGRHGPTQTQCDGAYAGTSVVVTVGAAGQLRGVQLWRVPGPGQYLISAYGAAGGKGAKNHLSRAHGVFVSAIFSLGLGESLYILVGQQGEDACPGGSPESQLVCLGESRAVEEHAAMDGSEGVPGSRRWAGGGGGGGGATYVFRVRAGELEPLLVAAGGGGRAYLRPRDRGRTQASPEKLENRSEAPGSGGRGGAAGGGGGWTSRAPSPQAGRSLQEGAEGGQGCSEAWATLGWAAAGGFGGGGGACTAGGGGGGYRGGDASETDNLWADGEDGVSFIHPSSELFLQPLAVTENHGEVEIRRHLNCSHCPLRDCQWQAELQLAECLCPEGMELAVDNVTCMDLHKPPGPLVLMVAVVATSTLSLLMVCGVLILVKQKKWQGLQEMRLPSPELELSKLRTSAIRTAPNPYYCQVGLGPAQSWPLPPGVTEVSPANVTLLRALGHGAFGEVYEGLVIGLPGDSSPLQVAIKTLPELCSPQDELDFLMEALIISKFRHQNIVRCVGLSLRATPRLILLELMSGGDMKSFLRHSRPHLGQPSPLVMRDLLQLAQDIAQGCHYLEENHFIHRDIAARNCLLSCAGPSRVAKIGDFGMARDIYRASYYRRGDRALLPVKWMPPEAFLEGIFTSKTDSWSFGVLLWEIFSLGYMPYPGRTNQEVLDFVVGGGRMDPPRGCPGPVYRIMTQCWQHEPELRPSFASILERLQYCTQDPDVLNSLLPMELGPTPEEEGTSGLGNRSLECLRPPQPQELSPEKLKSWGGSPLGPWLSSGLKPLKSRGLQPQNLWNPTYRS
# Chain of Tyrosine-protein kinase Lyn (Homo sapiens) (P07948 2-512 limits assumed): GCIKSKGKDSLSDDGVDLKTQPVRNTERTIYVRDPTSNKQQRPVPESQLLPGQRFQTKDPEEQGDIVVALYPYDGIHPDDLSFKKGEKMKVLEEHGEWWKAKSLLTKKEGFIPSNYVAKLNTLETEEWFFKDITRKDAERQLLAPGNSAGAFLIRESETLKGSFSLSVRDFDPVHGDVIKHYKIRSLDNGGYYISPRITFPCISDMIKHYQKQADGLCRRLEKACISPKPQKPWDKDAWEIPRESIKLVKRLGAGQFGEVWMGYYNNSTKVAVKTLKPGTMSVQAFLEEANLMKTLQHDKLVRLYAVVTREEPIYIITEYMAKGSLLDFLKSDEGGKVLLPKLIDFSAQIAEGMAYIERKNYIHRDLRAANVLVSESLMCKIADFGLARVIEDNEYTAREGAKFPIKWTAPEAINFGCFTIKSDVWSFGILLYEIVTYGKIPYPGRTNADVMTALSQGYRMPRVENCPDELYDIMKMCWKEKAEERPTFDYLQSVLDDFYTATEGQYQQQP
SMILES,inhibition [1],inhibition [2],inhibition [3],inhibition [4],inhibition [5],inhibition [6],inhibition [7],inhibition [8],inhibition [9],inhibition [10],inhibition [11],inhibition [12],inhibition [13],inhibition [14],inhibition [15],inhibition [16],inhibition [17],inhibition [18],inhibition [19],inhibition [20]
Nc1nccc(-c2c(-c3ccc(F)cc3)ncn2C2CCC(O)CC2)n1 (stereo not given),0.8%,3.13%,23.6%,1.4%,18%,1.22%,7.13%,0.14%,3.65%,0.79%,4.37%,2.63%,21.6%,2.7%,14.2%,0.95%,0.82%,5.61%,21.1%,5.21%
COc1cc(Nc2ncc3c(C)nc(-c4cccc(Oc5ccccc5)c4)n3n2)cc(OC)c1OC,3.54%,3.39%,4.7%,1.89%,3.75%,1.36%,1.57%,1.11%,-0.18%,1.49%,4.06%,3.72%,10.5%,2.21%,5.9%,1.26%,1.96%,1.43%,9.34%,0.58%
Cc1ccc(NC(=O)c2ccoc2)cc1-c1ccc(C(=O)NCC2CC2)cc1,3.16%,3.73%,3.68%,3.72%,4.12%,1.1%,1.81%,11.4%,0.85%,0.54%,1.19%,3.05%,4.97%,0.3%,0.74%,0.22%,4.2%,0.35%,1%,1.42%
CCc1nccc2c1nc(-c1nonc1N)n2CC,6.1%,3.82%,6.26%,1.19%,2.71%,-0.98%,0.92%,2.04%,2.39%,1.31%,0.59%,5.23%,11.5%,2.48%,9.06%,2.57%,0.49%,0.72%,6.72%,2.42%
N#Cc1ccc(Oc2nccc(-c3c(-c4ccc(F)cc4)ncn3C3CCNCC3)n2)cc1,5.69%,5.36%,7.26%,3.37%,4.34%,2.29%,2.26%,3.69%,6.49%,1.86%,0.9%,4.83%,10.1%,3.33%,4.12%,3.29%,8.12%,3.7%,3.69%,2.5%
COC(=O)Nc1nc2ccc(Sc3ccc(NC(=O)Nc4cc(C(F)(F)F)ccc4F)cc3)cc2[nH]1,-2.11%,5.69%,56.1%,4.04%,49.8%,-0.94%,2.34%,1.57%,36.2%,32.2%,78.7%,10.8%,57.6%,0.97%,1.45%,7.2%,74.8%,11.9%,56.3%,4.35%
Fc1ccc(-c2ncn(C3CCNCC3)c2-c2ccnc(Oc3ccc(Oc4ccccc4)cc3)n2)cc1,4.33%,3.46%,5.25%,1.56%,2.92%,1.43%,10.6%,9.38%,0.02%,2.43%,8.37%,3.69%,9.58%,0.69%,1.95%,2.85%,6.65%,2.74%,3.75%,2.57%
Fc1ccc(-c2ncn(C3CCNCC3)c2-c2ccnc(Oc3ccc4c(c3)OCO4)n2)cc1,8.02%,5.3%,7.55%,3.33%,5.4%,2.7%,5.24%,2.27%,7.4%,5.07%,4.22%,11.8%,15.7%,2.99%,5.32%,11.5%,16.1%,5.05%,5.41%,7.36%
COc1ccc2cc(-c3c(-c4ccncc4)nc(-c4ccc(S(C)(=O)=O)cc4C)n3C)ccc2c1,5.96%,6.65%,22.3%,3.79%,16.7%,2.19%,9.48%,2.55%,4.21%,3.24%,6.38%,7.63%,23.6%,2.7%,12.3%,7.17%,10.1%,8.36%,15.3%,2.38%
COc1cccc(/C=N/Nc2ncnc3c2cnn3-c2cccc(OC)c2)c1,4.06%,5.08%,15.3%,3.29%,10.9%,1.87%,2.85%,4.9%,9.96%,1.34%,3.43%,2.69%,14.9%,2.84%,7.96%,2.59%,6.59%,2.65%,7.82%,4.05%
O=C(Nc1n[nH]c2nc(-c3ccco3)ccc12)C1CC1,1.2%,2.83%,4.01%,1.47%,3.2%,2.01%,1.71%,4.66%,5.26%,5.75%,7.97%,6.36%,10.6%,3.54%,6.18%,4.27%,6.36%,3.66%,7.73%,1.45%
C/C(Nc1ccc(S(N)(=O)=O)cc1)=C1/C(=O)Nc2ccccc21,9.41%,1.53%,8.14%,0.71%,6.94%,0.6%,9.21%,3.68%,9.39%,3.8%,30.9%,13.8%,53.2%,4.56%,33.6%,34.4%,95.7%,25%,62%,9.96%
COc1ccc(C2=C(N3CCc4ccccc43)C(=O)NC2=O)cc1,5.38%,6.92%,6.95%,5.2%,5.98%,1.96%,1.78%,6.5%,7.87%,2.97%,6.74%,4.56%,16.3%,5.15%,8.45%,7.16%,10.6%,5.61%,6.87%,5.31%
NC(=O)c1cc(-c2ccncc2)cc(-c2ccccc2)c1N,6.16%,11.7%,48.8%,10%,43%,1.28%,3.16%,0.99%,3.43%,2.46%,3.55%,9.17%,36.2%,3.01%,11.3%,5.87%,11.6%,5.79%,37.8%,9.7%
